Drawing on PubChem BioAssay (Tox21), this text covers Potency, max activation and outcome for 7 compounds.

Values joined by “and” are separate entries in the source; they are usually repeats but may differ in a detail not shown here. Equal entries are not always repeated. Inconclusive results are not listed. Some structures have more than one record in an assay (separate samples or runs), and their calls can disagree. Active and inactive are the calls of the source. Unless noted, the call rests on the fitted dose curve; in most records, active means well fitted curve in the direction sought with a large enough effect in the repeat runs; inconclusive means weak or mixed curves; inactive means no such curve, though single readings can be large; an effect the other way counts as inactive or inconclusive.

Test [1] is described as follows: Caspase-3/7 induction in HepG2 cells by small molecules, qHTS assay (AID 1346978). Further: nearly all actives have a fitted effect of over 15% in size. The procedure, abridged:
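Caspase-3/7 induction was measured by Caspase-Glo 3/7 luminescence (30 min, room temperature) after a 17 hr compound exposure of wild-type HepG2 cells seeded at 2,000 per well and pre-incubated 5 hr.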

Test [2] in a line: Caspase-3/7 induction in CHO-K1 cells by small molecules, qHTS assay (AID 1346980). Further: nearly all actives have a fitted effect of over 15% in size. In outline: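 Luminescent Caspase-Glo 3/7 read (30min, room temperature) quantified apoptosis induction. Cells were wild-type CHO-K1, treated with compound for 17hr at 37 C and 5% CO2.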
For orientation: In qHTS, concentration-response curves come from the screen itself.

The nature of test [3]: Caspase-3/7 induction in HepG2 cells by small molecules, qHTS cell viability counter screen (AID 1346981). Further: nearly all actives have a fitted effect of over 30% in size. Further: potency means the concentration at half of the fitted maximal effect. In outline:
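CellTiter-Fluor fluorescence measured viability in the same wells used for Caspase-Glo 3/7. HepG2 (wild type) at 2,000 cells/well were pre-incubated 5 hr, dosed, and given reagent at 16 hr, with 1 hr further at 37C.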

The target in test [4] is Nuclear receptor subfamily 1 group I member 2 (Homo sapiens) (UniProt O75469). Nature of the test: Human pregnane X receptor (PXR) small molecule agonists, qHTS assay (AID 1346982). Further: nearly all actives have a fitted effect of over 35% in size. Further: potency means the concentration at half of the fitted maximal effect. In outline:
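Agonist mode: luminescence from ONE-Glo after 24 h compound exposure at 37C in HepG2 cells carrying hPXR-responsive CYP3A4 luciferase, plated in charcoal-stripped serum medium 5 h beforehand.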

The target in test [5] is Acetylcholinesterase (Homo sapiens) (UniProt P22303). Briefly: Acetylcholinesterase (AChE) small molecule antagonists: enzyme-based qHTS assay (AID 1347397; calls by dose curve; further: nearly all actives have a fitted effect of over 55% in size). As to conditions: Potency: AChE enzyme activity inhibition. In outline:
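Colorimetric DTNB readout of acetylthiocholine hydrolysis, 10 min at room temperature, after 30 min room-temperature exposure of 50 mU/mL recombinant human enzyme to compound; DMSO vehicle control.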

Test [6] has the same target. Nature of the test: Acetylcholinesterase (AChE) small molecule antagonists: fluorescence cell-based qHTS assay (AID 1347398; calls by dose curve; further: nearly all actives have a fitted effect of over 50% in size). To be noted: Potency: AChE activity. In outline:
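Cellular AChE activity read as thiocholine from acetylthiocholine hydrolysis, detected by Thiolite Green fluorescence at 490/520 nm after 40 min at room temperature. Compounds were pre-incubated 30 min at 37 C on adherent SH-SY5Y cells.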

Test [7] shares this target. Briefly: Acetylcholinesterase (AChE) small molecule antagonists: enzyme-based qHTS assay with human liver microsomes (AID 1347399; calls by dose curve; further: nearly all actives have a fitted effect of over 60% in size). To be noted: Potency: qHTS inhibition. In outline:
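Recombinant human AChE (50 mU/mL in the enzyme mix) and human liver microsomes (0.25 mg/mL final) were preincubated with compound and NADPH (0.25 mg/mL final) for 30 min at 37 C. Acetylthiocholine/DTNB was then added; thiocholine was read colorimetrically after 10 min at room temperature.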

Test [8] has as its target Cytochrome P450 2D6 (Homo sapiens) (UniProt P10635). Nature of the test: Cytochrome P450 Family 2 Subfamily D Member 6 (CYP2D6) small molecule antagonists: luciferase reporter qHTS assay (AID 1671196). Further: nearly all actives have a fitted effect of over 50% in size. Further: potency means the concentration at half of the fitted maximal effect. In outline: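 CYP2D6 activity was followed as luminescence from its luciferin product after a 1 h NADPH-driven reaction at room temperature. Enzyme-substrate mix and compound were pre-incubated for 10 min, and the signal was read 20 min after adding detection reagent.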
In general terms: Reporter assays use an easily measured gene product as a stand-in for the process of interest.

In test [9] the target is Cytochrome P450 2C19 (Homo sapiens) (UniProt P33261). Briefly: Cytochrome P450 Family 2 Subfamily C Member 19 (CYP2C19) small molecule antagonists: luciferase reporter qHTS assay (AID 1671197). Further: nearly all actives have a fitted effect of over 65% in size. Further: potency means the concentration at half of the fitted maximal effect. In outline:
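Compounds were tested on CYP2C19 activity via proluciferin conversion to luciferin. The 37C, 1 h reaction followed NADPH addition; detection reagent stopped it.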

Test [10] concerns the target Cytochrome P450 2C9 (Homo sapiens) (UniProt P11712). Briefly: Cytochrome P450 Family 2 Subfamily C Member 9 (CYP2C9) small molecule antagonists: luciferase reporter qHTS assay (AID 1671198). Further: nearly all actives have a fitted effect of over 50% in size. Further: potency means the concentration at half of the fitted maximal effect. The procedure, abridged:
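Enzyme-substrate mix preincubated with compound 10 min at room temperature; reaction started with NADPH regeneration solution, 1 h 37C. Luminescent luciferin product read after 20 min detection reagent.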

In test [11] the target is Cytochrome P450 1A2 (Homo sapiens) (UniProt P05177). Briefly: Cytochrome P450 Family 1 Subfamily A Member 2 (CYP1A2) small molecule antagonists: luciferase reporter qHTS assay (AID 1671199). Further: nearly all actives have a fitted effect of over 50% in size. Further: potency means the concentration at half of the fitted maximal effect. The procedure, abridged:
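Luminescence from luciferin formed by CYP1A2 from a proluciferin substrate, read 20 min after detection reagent. Compound was pre-incubated 10 min with enzyme-substrate, and reaction started with NADPH regeneration solution for 1 h at room temperature; furafylline control.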

For test [12], the target named is Voltage-gated inwardly rectifying potassium channel KCNH2 (Homo sapiens) (UniProt Q12809). Briefly: Human Ether-a-go-go-Related Gene (hERG) channel small molecule antagonists: fluorescence cell-based qHTS assay (AID 1671200). Further: nearly all actives have a fitted effect of over 50% in size. Further: potency means the concentration at half of the fitted maximal effect. The procedure, abridged:
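First, 1000 cells per well are seeded and cultured overnight at 37 C. Next, FluxOR II dye is loaded for 1 h at room temperature, protected from light. After 10 more minutes, stimulus is added and fluorescence is read.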
(In general: hERG is a cardiac potassium channel; its block is linked to QT prolongation.)

Test [13] has as its target Cytochrome P450 3A4 (Homo sapiens) (UniProt P08684). Nature of the test: Cytochrome P450 Family 3 Subfamily A Member 4 (CYP3A4) small molecule antagonists: luciferase reporter qHTS assay (AID 1671201). Further: nearly all actives have a fitted effect of over 50% in size. Further: potency means the concentration at half of the fitted maximal effect. The procedure, abridged:
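Enzyme and proluciferin substrate are mixed with test chemicals for 10 min, then NADPH regeneration system drives turnover for 1 h at room temperature. A detection reagent halts the reaction; luminescence after 20 min gives relative activity.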

A short description of test [14]: Caspase-3/7 induction in CHO-K1 cells by small molecules, qHTS cell viability counter screen (AID 1346979). Further: nearly all actives have a fitted effect of over 35% in size. In outline:
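Seeding: 1,500 CHO-K1 cells/well. Rest: 5hr, 37C. Treatment: compounds in DMSO, 16hr. Read: CellTiter-Fluor, 1hr, fluorescence.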

Test [15] addresses Acetylcholinesterase (Homo sapiens) (UniProt P22303). Briefly: Acetylcholinesterase (AChE) small molecule antagonists: colormetric cell-based qHTS assay (AID 1347395; calls by dose curve; further: nearly all actives have a fitted effect of over 30% in size). In outline: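 Quantitative HTS in attached SH-SY5Y cells: 30 min compound exposure, then 90 min with acetylthiocholine and DTNB at 37 C; colour from thiocholine reports AChE activity.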
Test [16] deals with Nuclear receptor subfamily 1 group I member 2 (Rattus norvegicus) (UniProt Q9R1A7). Nature of the test: Rat pregnane X receptor (rPXR) activation by small molecules, qHTS assay (AID 1346983). Further: nearly all actives have a fitted effect of over 20% in size. As to conditions: rPXR luciferase reporter cells, One-Glo luminescence, 24 h; stronger effect = higher value. In outline:
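Luminescent readout (One-Glo luciferase, 30 min room temperature) followed 24 hr compound treatment at 37 C of rPXR cells plated 2,000 per well and preincubated 5hr; qHTS format with compounds delivered in DMSO.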

Test [17] has as its target Nuclear receptor subfamily 1 group I member 2 (Homo sapiens) (UniProt O75469). Briefly: CYP3A4 induction through human pregnane X receptor (PXR) by small molecules, qHTS assay (AID 1346984). Further: nearly all actives have a fitted effect of over 40% in size. The procedure, abridged: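 Read-out is luminescence after One-Glo addition, following a 3 hr, 37C incubation with Luciferin-IPA CYP3A4 substrate (3uM final). Before that, compounds were on DPX-2 cells (HepG2 co-transfected with PXR element plus CYP3A4-promoter luciferase) for 24 hr at 37C.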

For test [18] the target is unchanged. Briefly: Human pregnane X receptor (PXR) activation by small molecules, qHTS assay (AID 1346985). Further: nearly all actives have a fitted effect of over 40% in size. In outline: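 DPX-2 cells (HepG2 co-transfected with a PXR response element and a CYP3A4-promoter luciferase construct) were seeded at 2,000 per well, rested 5 hr at 37C, then exposed to DMSO-dissolved compounds for 24 hr. Activation was read as luciferase luminescence.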
On the % scale 0 is the no-effect control and ±100 the full control effect.

Nuclear receptor subfamily 1 group I member 2 (Homo sapiens), sequence (O75469 whole entry, looked up): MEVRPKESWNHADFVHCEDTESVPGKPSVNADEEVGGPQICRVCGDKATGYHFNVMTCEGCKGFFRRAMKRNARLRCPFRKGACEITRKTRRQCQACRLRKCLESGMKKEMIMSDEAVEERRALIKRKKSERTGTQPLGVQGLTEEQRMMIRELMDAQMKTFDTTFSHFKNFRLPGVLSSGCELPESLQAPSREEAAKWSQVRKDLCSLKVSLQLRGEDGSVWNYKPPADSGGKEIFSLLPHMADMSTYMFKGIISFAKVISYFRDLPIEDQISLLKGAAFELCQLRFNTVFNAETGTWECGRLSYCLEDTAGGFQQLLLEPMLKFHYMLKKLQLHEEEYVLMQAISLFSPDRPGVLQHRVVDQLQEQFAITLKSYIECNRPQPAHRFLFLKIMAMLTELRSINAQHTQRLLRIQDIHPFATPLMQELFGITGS
Acetylcholinesterase (Homo sapiens), sequence (P22303 whole entry, looked up): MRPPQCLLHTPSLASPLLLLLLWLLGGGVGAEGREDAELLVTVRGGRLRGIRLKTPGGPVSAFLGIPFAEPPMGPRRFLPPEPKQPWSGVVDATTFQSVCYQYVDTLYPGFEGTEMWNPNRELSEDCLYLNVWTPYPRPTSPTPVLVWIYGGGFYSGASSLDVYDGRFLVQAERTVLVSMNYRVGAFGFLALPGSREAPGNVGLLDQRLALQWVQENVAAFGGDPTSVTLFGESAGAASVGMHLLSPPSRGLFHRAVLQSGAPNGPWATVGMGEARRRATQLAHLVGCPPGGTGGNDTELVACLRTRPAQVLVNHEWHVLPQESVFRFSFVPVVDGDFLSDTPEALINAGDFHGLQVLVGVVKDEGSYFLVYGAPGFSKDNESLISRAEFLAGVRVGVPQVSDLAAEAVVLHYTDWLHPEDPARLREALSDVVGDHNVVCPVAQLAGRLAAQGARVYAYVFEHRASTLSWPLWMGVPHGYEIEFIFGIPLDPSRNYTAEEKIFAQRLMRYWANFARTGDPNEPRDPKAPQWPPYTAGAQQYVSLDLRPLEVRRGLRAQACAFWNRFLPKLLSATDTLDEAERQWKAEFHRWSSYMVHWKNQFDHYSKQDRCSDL
Cytochrome P450 2C19 (Homo sapiens), sequence (P33261 whole entry, looked up): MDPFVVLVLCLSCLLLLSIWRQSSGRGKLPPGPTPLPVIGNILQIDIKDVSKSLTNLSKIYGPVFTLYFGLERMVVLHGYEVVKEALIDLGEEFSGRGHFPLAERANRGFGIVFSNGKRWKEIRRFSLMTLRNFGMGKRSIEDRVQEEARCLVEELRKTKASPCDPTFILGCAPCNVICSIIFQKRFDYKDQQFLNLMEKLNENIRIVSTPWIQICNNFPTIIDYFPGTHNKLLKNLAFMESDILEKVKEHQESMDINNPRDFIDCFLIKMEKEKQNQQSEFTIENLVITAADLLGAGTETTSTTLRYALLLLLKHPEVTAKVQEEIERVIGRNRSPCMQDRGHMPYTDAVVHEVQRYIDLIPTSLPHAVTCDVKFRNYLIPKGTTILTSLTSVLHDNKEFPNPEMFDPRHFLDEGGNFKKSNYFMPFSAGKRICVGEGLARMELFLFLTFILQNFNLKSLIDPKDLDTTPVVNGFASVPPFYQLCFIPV
Cytochrome P450 1A2 (Homo sapiens), sequence (P05177 whole entry, looked up): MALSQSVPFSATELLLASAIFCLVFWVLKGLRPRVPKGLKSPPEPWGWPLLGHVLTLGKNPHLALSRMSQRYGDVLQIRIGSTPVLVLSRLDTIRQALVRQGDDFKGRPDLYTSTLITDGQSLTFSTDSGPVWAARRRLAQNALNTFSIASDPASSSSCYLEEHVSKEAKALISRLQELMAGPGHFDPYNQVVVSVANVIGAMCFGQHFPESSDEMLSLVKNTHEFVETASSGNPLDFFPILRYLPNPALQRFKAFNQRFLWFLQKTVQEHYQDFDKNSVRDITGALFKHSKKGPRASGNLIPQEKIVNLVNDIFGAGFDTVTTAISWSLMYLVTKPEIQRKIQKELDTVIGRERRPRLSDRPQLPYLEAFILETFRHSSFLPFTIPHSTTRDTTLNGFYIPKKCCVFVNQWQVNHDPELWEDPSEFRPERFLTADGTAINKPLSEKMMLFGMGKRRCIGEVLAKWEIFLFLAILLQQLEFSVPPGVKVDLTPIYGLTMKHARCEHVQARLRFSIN
Cytochrome P450 2D6 (Homo sapiens), sequence (P10635 whole entry, looked up): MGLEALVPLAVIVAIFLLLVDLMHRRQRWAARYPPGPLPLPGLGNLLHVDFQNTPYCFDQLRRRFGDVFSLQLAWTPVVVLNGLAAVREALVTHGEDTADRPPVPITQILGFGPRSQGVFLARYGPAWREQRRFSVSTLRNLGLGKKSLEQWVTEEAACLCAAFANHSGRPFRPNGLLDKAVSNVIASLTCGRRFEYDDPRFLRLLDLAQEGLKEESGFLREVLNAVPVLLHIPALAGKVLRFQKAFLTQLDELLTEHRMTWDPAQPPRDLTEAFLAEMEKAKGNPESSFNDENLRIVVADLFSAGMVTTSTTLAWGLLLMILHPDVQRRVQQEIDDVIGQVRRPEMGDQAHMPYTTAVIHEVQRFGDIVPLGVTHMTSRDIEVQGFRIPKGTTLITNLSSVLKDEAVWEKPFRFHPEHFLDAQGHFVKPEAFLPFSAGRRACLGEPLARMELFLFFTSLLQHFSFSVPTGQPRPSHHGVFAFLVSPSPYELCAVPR
Voltage-gated inwardly rectifying potassium channel KCNH2 (Homo sapiens), sequence (Q12809 whole entry, looked up): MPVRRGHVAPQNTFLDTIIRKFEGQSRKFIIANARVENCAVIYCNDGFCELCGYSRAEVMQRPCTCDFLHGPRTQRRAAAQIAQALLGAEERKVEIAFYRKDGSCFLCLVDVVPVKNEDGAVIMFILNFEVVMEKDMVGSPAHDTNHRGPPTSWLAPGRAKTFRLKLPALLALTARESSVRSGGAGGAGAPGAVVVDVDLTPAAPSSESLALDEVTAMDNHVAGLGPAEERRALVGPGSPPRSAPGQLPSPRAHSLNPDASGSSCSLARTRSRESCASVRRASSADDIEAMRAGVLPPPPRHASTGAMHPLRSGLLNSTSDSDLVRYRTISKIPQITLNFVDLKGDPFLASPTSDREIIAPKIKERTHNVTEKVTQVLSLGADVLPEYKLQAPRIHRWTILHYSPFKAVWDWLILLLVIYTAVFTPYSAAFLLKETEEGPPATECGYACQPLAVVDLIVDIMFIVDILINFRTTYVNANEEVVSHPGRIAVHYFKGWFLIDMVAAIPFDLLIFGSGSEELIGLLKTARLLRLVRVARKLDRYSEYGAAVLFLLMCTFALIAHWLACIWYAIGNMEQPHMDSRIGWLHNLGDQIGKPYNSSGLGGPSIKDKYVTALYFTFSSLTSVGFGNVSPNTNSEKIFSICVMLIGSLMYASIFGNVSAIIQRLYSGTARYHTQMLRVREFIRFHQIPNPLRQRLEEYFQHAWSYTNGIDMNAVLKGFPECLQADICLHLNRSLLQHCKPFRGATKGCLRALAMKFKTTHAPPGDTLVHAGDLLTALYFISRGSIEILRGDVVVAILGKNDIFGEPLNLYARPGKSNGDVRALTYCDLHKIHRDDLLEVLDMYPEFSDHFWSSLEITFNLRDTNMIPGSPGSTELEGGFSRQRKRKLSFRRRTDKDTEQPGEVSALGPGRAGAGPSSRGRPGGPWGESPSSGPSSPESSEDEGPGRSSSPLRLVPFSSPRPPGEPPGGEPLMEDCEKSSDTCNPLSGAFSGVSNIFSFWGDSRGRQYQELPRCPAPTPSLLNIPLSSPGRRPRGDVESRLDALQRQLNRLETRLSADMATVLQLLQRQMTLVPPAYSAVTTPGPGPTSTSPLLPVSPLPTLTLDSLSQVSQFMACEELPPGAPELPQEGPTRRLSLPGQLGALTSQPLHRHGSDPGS
Cytochrome P450 3A4 (Homo sapiens), sequence (P08684 whole entry, looked up): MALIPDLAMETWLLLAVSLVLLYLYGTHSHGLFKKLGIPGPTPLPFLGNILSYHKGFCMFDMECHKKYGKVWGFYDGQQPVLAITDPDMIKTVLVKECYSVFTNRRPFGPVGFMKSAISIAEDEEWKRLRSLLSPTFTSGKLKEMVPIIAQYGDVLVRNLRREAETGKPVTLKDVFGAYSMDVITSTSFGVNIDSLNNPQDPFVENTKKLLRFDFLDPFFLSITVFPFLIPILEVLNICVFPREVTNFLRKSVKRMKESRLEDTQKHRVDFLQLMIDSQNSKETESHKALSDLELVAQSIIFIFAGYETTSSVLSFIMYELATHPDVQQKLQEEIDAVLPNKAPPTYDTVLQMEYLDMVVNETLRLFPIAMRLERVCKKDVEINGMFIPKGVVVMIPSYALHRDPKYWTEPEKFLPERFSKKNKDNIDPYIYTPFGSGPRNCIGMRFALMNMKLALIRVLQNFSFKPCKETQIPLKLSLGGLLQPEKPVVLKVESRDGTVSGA
Cytochrome P450 2C9 (Homo sapiens), sequence (P11712 whole entry, looked up): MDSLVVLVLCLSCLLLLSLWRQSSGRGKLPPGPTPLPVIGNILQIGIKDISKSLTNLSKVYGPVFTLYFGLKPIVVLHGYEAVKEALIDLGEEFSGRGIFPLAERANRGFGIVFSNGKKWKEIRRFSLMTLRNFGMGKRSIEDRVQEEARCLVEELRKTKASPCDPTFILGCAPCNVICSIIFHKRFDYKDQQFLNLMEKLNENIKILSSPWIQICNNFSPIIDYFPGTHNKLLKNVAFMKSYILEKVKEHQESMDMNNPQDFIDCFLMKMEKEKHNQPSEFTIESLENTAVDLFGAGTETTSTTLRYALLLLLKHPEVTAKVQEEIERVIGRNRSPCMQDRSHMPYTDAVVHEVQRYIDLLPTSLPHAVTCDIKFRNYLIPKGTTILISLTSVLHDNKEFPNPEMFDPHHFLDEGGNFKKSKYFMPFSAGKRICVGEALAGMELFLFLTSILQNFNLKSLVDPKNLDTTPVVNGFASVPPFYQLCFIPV

In the case of `CCCCCc1cc(O)cc(O)c1`, the Potency entry in test [1], in test [2], in test [5], in [6], in [7] and in test [12] was “inactive” in each case. For the same compound, the Potency in test [3] is 48.6 µM (active); in test [4], 61.4 µM (active) and 30.6 µM (active); in test [8], 10.1 µM (active) and 31.7 µM (active); in test [9], 3.57 µM (active) and 6.33 µM (active); in test [10] it was 11.3 µM (active) and 31.7 µM (active); in test [11] it was 17.9 µM (active) and 35.6 µM (active). For the same compound, in test [13], the Potency is 5.05 µM (active) and 22.4 µM (active).
As for `CCN(N=O)C(N)=O`, the Potency entry in test [14], in test [2], in test [3], in [4], in test [15] and in test [5] was “inactive” throughout. In addition, the Potency result in test [6], in test [7], in test [8], in test [10], in test [11] and in test [12] was “inactive” in each case. Besides, the Potency in [9] is 69.7 µM (active) and inactive.
Turning to `Clc1nc(Cl)nc(Cl)n1`, the Potency entry in test [1], in test [2], in test [3], in test [4], in [15] and in test [5] was “inactive” each time. Also, the Potency entry in [6], in [7], in test [8], in [9], in test [10] and in [11] was “inactive” throughout. Moreover, the Potency entry in [12] and in test [13] was “inactive” in each case.
Turning to `C[C@]12CCC(=O)C(O)=C1CC[C@@H]1[C@@H]2CC[C@]2(C)C(=O)CC[C@@H]12`, the Potency result in [1], in test [2], in test [3], in test [5], in test [6] and in test [7] was “inactive” each time. For the same compound, the Potency entry in [11] and in [12] was “inactive” each time. Moreover, the Potency is 54.5 µM (active) and inactive in [4]; 31.7 µM (active) in test [8]; 20 µM (active) in test [9]. Further, the max activation in test [16] was -2.61% (inactive). In addition, the compound was classed as inactive in [17] and in test [18].
`C#CCOS(=O)OC1CCCCC1Oc1ccc(C(C)(C)C)cc1` (stereo not drawn): the Potency entry in [1], in [2], in test [15], in test [5], in test [6] and in test [7] was “inactive” throughout. The Potency in test [4] is 8.64 µM (active) and 6.86 µM (active); in test [8], 22.5 µM (active) and 22.4 µM (active); in test [9], 895 nM (active) and 710 nM (active); in [10], 503 nM (active) and 502 nM (active); in [11] it was 8.95 µM (active) and 8.94 µM (active).
`CC(C)N(C(=O)SCC(Cl)=C(Cl)Cl)C(C)C`: the Potency entry in [1], in [2], in test [3], in test [4], in test [15] and in test [5] was “inactive” each time. Also, the Potency entry in [6], in test [7], in [8], in [11] and in test [13] was “inactive” each time. In addition, the Potency in test [9] was 35.1 µM (active) and 5.03 µM (active); in test [10], “inactive and 31.7 µM (active)”; in test [12], 27.5 µM (active).
With `CCOc1cc(C=O)ccc1O`, the Potency entry in test [14], in test [2], in test [3], in [4], in test [15] and in test [5] was “inactive” in each case. Moreover, the Potency result in [6], in test [7], in test [8], in test [9], in [10] and in test [12] was “inactive” throughout. For the same compound, in [13], the Potency result was “inactive”. In test [11], the Potency is 40 µM (active) and 39.9 µM (active).
